According to the supplement of paper PMC3334620:
In all, about 33,000 sequences were measured (“E-score (-0.5 to 0.5)”: median about -0.017, highest 2% from about 0.3 on). Shown is part of a subset that was picked to be rich in the highest values.

Biological target: T1, Sut1 (UniProt P53032)
T1 sequence: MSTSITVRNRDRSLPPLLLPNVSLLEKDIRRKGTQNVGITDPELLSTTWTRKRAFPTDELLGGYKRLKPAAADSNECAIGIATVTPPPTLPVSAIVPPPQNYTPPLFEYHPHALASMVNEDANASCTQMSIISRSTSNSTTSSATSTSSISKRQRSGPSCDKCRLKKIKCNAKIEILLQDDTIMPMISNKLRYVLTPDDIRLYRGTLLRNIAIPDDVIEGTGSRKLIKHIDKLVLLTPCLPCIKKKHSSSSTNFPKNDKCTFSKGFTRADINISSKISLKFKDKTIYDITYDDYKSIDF
Test: PBM E-score (8-mer binding enrichment) (E-score (-0.5 to 0.5)); higher = stronger / more preferred TF binding
Details: protein concentration: 200 nM; construct: GST-full length
In short: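 Masliner-normalised scans of fluorescent anti-GST signal were the basis for scoring. That signal came from GST-tagged yeast transcription factors applied at about 100-200 nM to double-stranded universal all-10-mer Agilent arrays on fresh or once-stripped slides. Each ungapped eight-base word, pooled with its reverse complement, received an E-score from the Universal PBM Analysis Suite.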

Sequence | PBM E-score
AAACAAAC | 0.165
CTAGGCCA | -0.145
AAACGGTA | 0.0446
ATACGAGG | -0.165
ATCTTTCG | -0.00103
AAATAAAA | 0.234
CCGGAAAC | 0.245
CGCCGGAC | 0.275
GTCCCGGA | 0.348
GAAAACAA | 0.184
TAGCTATA | -0.0172
ACCGGATC | 0.0878
TCATTCCA | 0.0304
TAAACTAA | 0.323
CCATTATA | 0.135
TCCGAAGA | 0.39
GTTGGTGA | -0.0399
AGGAGAGA | -0.0542
CGTACTCC | 0.348
ACCAACGT | 0.00237
CGGATAAC | 0.264
AACTCGGA | 0.341
AGTCCCAG | -0.199
CTATACTA | 0.21
AGGAGATC | 0.0207
ACTCGCTA | 0.0713

Sequence | PBM E-score
GTCATAGA | -0.0539
AGAGTAAG | 0.016
CGGACTAA | 0.454
CAGGTTGC | -0.135
GGGACTAC | -0.162
CTAACGAA | -0.0566
ACTCCGCC | 0.438
GGTCTCGA | 0.00072
ATCGATGG | -0.0596
AGACGGAG | 0.322
GCGGACCA | 0.175
AATCGGCG | -0.0941
ACCGTGAA | 0.00123
AGGACATC | 0.0505
TAAATAGA | 0.0796
AGGACCTC | -0.0609
AGGATACT | -0.0531
AAATTGCA | -0.0262
AGGACTAG | -0.0577
AACTCGCT | 0.0435
GAATTATA | 0.335
AGAACCAT | 0.12
AAAAAACT | 0.198
CAGCATTC | -0.193
AATTTTAC | 0.27
GTTTCGTA | 0.0481

Sequence | PBM E-score
TAAAAACA | 0.188
AGGTCTAA | -0.0642
ACAAGAAA | 0.218
AATATTAT | 0.319
CTACCGGA | 0.222
CACGGAGC | 0.354
GGGAGTAC | -0.064
GTTAAAGA | 0.0511
CCTACTCA | 0.021
AAAACGCA | -0.0411
ATTCCGGA | 0.42
AAATATAT | 0.365
GTAAAATA | 0.145
ACTTCAAG | 0.0849
CCACCCCA | -0.221
ACGGACGA | 0.1
AACTCCGC | 0.492
CAGACTGC | -0.135
AATAATAA | 0.304
CGTTGACC | -0.224
CAGGAGAA | 0.0231
AATTAATA | 0.327
AAAATGAA | 0.0412
CTAACGGA | 0.305
CGCCCGAA | -0.101
CCCCGGCA | 0.0139

Sequence | PBM E-score
ATTATAAA | 0.275
CTTAAAGA | 0.111
GACCCGGA | 0.204
TAGGTACA | -0.0499
AACTCGGT | 0.0362
TACTAAAA | 0.207
AGCGCACC | -0.0534
CGTAGGCA | -0.169
AAATCCGT | 0.149
ACCCTCTA | -0.245
ACCACACA | 0.109
ACAGTCCG | 0.312
GTCCAAAC | -0.0427
ATGAACTA | 0.216
TAAGCATA | 0.122
AGGCCGGA | 0.279
AAATATGA | 0.114
CCACGGAC | 0.202
CGCCCGGC | -0.0194
CCCGTCCA | -0.198
GTCGTTGA | -0.0946
CTCTCGGC | -0.0324
GAGGCTCC | 0.0186
AATAAATG | 0.179
AATCGGGC | -0.0945
AAGTGATT | 0.237

Sequence | PBM E-score
CGGTTTTC | 0.176
GAGTCCGA | 0.476
TATAAATA | 0.343
GATAGTAC | -0.00235
CGTCTCGA | -0.113
CGGCCCAA | -0.116
TCGGTGAA | 0.0263
GGAGAGCA | -0.125
GGCTCCGA | 0.338
CGGCGTAG | -0.176
CAACGGGA | 0.0235
ATCCCGGA | 0.328
CGAGTGAG | 0.0764
CGACGAAA | 0.0757
ACGGAGTG | 0.42
ACGCGGAC | 0.302
CGGATCAA | 0.16
GAAATCCC | -0.0066
AACTAATA | 0.324
CAACGGTC | -0.0872
ATTAGATA | 0.175
CCAAGGGG | -0.143
ACAACGGG | 0.0387
ACCTGATC | -0.177
ATTGCGAC | 0.0862
ACCGGCGA | -0.0414

Sequence | PBM E-score
CGGACTGC | 0.377
GGCAAACA | -0.119
CTTTTACC | 0.149
TCATTAAA | 0.315
GTATACTA | -0.155
GGAGTCTA | 0.182
CGGACTCC | 0.475
GCAGCAGA | -0.175
ACTTAAAC | 0.241
ACCGGGAA | 0.145
CAATCTAG | -0.0129
CCTTTGAA | -0.0516
CCGGAATC | 0.326
GGACGGCA | -0.0542
AATATATG | 0.242
CGATGAGC | -0.0442
CCTCCCTA | -0.367
CTCATAGC | -0.0832
CGAACTCG | -0.0661
AACACTCC | 0.256
AAGTTACC | 0.158
ACGGAGAG | 0.247
AGCGGAGA | 0.325
GAGACCCC | -0.146
CTCAAGCC | -0.126
CCAACCCG | -0.172

Sequence | PBM E-score
TTCCGAAA | 0.291
CTATTGGC | -0.227
AGTTAAAG | 0.0654
AGTACTCA | 0.0483
AAGTCTAC | 0.004
ACTAGGCC | -0.243
ACACCGGT | 0.0191
GCGCCTCA | -0.0448
GTTCCGAA | 0.267
CGGAGTAG | 0.49
GTTATTTA | 0.257
TAAACGAA | 0.263
AGTCCCGG | 0.1
CGGCCACC | -0.0332
CGTAGCAG | -0.128
CAAAATAA | 0.201
AAGCGACC | 0.0829
GAGTCGGC | 0.00136
ACCGGACC | 0.364
ATCCGGAC | 0.362
TGGCAGAA | -0.0838
TAATTTCA | 0.346
ATTACTGA | 0.037
GTTGAAAA | 0.104
GGCCAGCA | -0.168
CCCTACCG | -0.233

Sequence | PBM E-score
CAAAATTA | 0.241
AACGGAAA | 0.327
CTTCGGGC | -0.277
CGCAAACG | -0.00322
AAGCATTC | 0.0319
ACTGAGAC | 0.00875
CGGAGTGC | 0.468
CAGTTGGC | -0.162
GCCCCGAA | 0.184
AGAACTCG | -0.03
CCTGTCAA | -0.085
AGACTCCG | 0.47
AGGAGTGC | -0.143
AGTATCGG | 0.176
CTATCAAC | 0.208
GTCACGAC | -0.0628
CACAAAGG | -0.0165
AAATATGC | 0.054
CCCGGATC | 0.213
TGATCGCA | -0.221
CACTCCTG | -0.0764
GCAGGTAC | -0.132
CACTCCTC | -0.176
CAGGAGTA | -0.157
AGTCCGGA | 0.487
ACTTGGTC | 0.183

Sequence | PBM E-score
AATTTAAG | 0.218
AAGGCCAG | -0.00339
CGAAACAC | 0.0972
CACCGTGC | -0.263
CATACTCA | -0.0521
GACTCCGA | 0.486
CCCGAAGA | -0.0672
CCAACTCC | 0.387
TCCGGCAA | 0.33
CACTCCAA | 0.0306
CGTAATTC | 0.0414
CAGCTCCA | -0.0491
AGTTTAAT | 0.069
GAAGCTCA | -0.033
CGACTTAA | 0.00564
CGGAGAGA | 0.317
AGGCTACG | -0.345
AATCAAGA | 0.0025
ACGTCTCA | -0.0462
